In PubChem BioAssay AID504384 (National Center for Advancing Translational Sciences (NCATS), 2011):
Activity calls are given as the source filed them.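 Rule for the calls: active = compound that blocked FSH-driven cAMP in FSH receptor cells, giving a fitted IC50; inactive = the rest.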

target: Follicle-stimulating hormone receptor (Homo sapiens) (UniProt P23945); test: Counterscreen for antagonists of the thyroid stimulating hormone receptor: ELISA activity in a Follicle Stimulating Hormone receptor cell line; conditions: HEK293-FSHR, FSH-induced cAMP ELISA chemiluminescence
Excerpt: TSH is an alpha/beta heterodimeric glycoprotein hormone secreted from the anterior pituitary gland which belongs to the glycoprotein hormone family. The actions of TSH are mediated by a seven-transmembrane receptor, which upon TSH binding couples preferentially to the G-alpha (s) protein (Gs), resulting in activation of adenylate cyclase and increase in cyclic adenosine 3', 5' monophosphate (cAMP). The TSH receptor (THSR) is mainly expressed in thyroid follicular cells and regulates their growth and function. This cell based assay was conducted on a TSHR transfected HEK 293 cell line, measuring cAMP stimulation using antibody-based Homogeneous Time Resolved Fluorescence (HTRF). Our goal is to identify small molecules that will inhibit (antagonize) the thyroid-stimulating hormone receptor (TSHR), a member of the 7 transmembrane-spanning receptor (7TMR) family of cell surface receptors. TSHR-mediated hyperthyroidism is important in thyroid pathology. The development of small molecule antagonists of TSHR may lead to therapeutic approaches for TSHR-mediated hyperthyroidism caused by constitutively activating mutations or stimulating auto-antibodies associated with Graves' disease. Graves' disease is the leading cause of hyperthyroidism and is caused by autoantibodies that stimulate TSHR (TsAbs) causing thyroid growth and unregulated overproduction of thyroid hormones and existing treatments have liabilities (agranulocytosis). In addition, TSHRs are known to be expressed in multiple extrathyroidal tissues including bone, brain, kidney, testis, fat and cells of the immune system but the role of the TSHR in these tissues is not clear. Therefore, TSHR antagonists/inverse agonists could be used as probes of extrathyroidal TSHR function. Finally, TSHR inverse agonists, which are a subclass of antagonists that inhibit agonist-independent (or basal or constitutive) TSHR signaling, could be used to inhibit TSH-independent signaling in patients with recurrent or metastatic thyroid cancer who are receiving thyroid hormone to suppress TSH. In order to confirm specificity of the compounds to the TSHR, a confirmatory assay was conducted on a similar family member, the Follicle Stimulating Hormone (FSH) receptor, transfected into a HEK 293 cell line, using an orthogonal detection technology to measure cAMP stimulation: an ELISA based cAMP competition assay using cAMP-Screen Direct System (Applied Biosystems, Foster City, CA).
Transiently transfected HEK-EM 293 cells or cells stably expressing FSHR were seeded into 96-well plates at a density of 7 x10^4 cells per well in DMEM containing 10% FBS. Cells were cultured for 24 h before incubation for 20 min in HBSS/10 mM HEPES (pH 7.4). To determine the effect of the compound on FSH induced FSHR activity, cells were incubated for 20 min with the compound in HBSS/HEPES without IBMX and subsequently for 40 min with bovine FSH (Sigma) and the compound in HBSS/HEPES supplemented with 1 mM IBMX at 37 C. The levels of cAMP in cells incubated in HBSS/HEPES without IBMX were subtracted in all experiments. After aspiration of the incubation medium, cells were lysed using lysis buffer of the cAMP-Screen Direct system (Applied Biosystems, Foster City, CA). The cAMP content of the cell lysate was determined using the method described in the manufacturer's protocol. The chemiluminescence signal was measured in a VICTOR3 V 1420 multilabel counter (PerkinElmer, Norwalk, CT). The potencies (EC50 and IC50) of the ligands were obtained from dose-response curves by data analysis with GraphPad Prism 4 for Windows.

Follicle-stimulating hormone receptor (Homo sapiens), sequence (P23945 whole entry, looked up): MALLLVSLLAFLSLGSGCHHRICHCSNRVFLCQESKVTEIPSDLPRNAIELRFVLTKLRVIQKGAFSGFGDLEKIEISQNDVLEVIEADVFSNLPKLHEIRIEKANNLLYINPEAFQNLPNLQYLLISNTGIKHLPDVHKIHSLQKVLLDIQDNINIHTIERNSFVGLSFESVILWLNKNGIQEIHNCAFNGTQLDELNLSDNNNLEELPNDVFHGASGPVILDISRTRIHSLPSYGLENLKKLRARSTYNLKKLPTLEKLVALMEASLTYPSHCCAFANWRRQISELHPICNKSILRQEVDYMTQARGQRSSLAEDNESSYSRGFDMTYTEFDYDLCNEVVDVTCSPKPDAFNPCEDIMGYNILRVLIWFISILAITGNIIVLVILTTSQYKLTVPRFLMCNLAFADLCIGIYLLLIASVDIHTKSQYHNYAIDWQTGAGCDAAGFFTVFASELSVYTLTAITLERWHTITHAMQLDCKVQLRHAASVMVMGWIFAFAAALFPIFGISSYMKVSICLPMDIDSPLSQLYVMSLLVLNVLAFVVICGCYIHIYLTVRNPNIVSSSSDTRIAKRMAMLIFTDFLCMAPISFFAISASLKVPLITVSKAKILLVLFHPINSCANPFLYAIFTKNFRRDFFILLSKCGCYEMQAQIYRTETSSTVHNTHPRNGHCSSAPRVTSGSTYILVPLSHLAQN

SMILES	outcome	IC50
COc1ccc(C2Nc3ccccc3C(=O)N2Cc2ccco2)cc1COc1c(C)cc(NC(C)=O)cc1C (stereo unspecified)	inactive	
COc1ccc(C2Nc3ccccc3C(=O)N2Cc2ccco2)cc1CSc1c(C)cccc1C (stereo unspecified)		14.6 µM (active)
CCc1cccc(CC)c1OCc1cc(C2Nc3ccccc3C(=O)N2Cc2ccco2)ccc1OC (stereo unspecified)	inactive	
Cc1cccc(C)c1OCc1cccc(C2Nc3ccccc3C(=O)N2Cc2ccco2)c1 (stereo unspecified)		8.2 µM (active)
COc1ccc(C2Nc3ccccc3C(=O)N2Cc2cccnc2)cc1COc1c(C)cccc1C (stereo unspecified)		32.7 µM (active)
COc1ccc(C2Nc3ccccc3C(=O)N2Cc2ccco2)cc1COc1c(C)cccc1C (stereo unspecified)		4.55 µM (active)
